The values below come from publication PMC7862700, “An all-to-all approach to the identification of sequence-specific readers for epigenetic DNA modifications on cytosine”.

What all share (assay): DAPPL (digital affinity profiling via proximity ligation, sequencing); 10 mM Tris-HCl pH 7.5, 50 mM NaCl, 1 mM DTT, 4% glycerol, room temperature, 30 min; GST-TFs on glutathione beads, 16-mer random dsDNA library, 0.1% formaldehyde crosslink after washing; high values mean tight binding
Holding throughout (conditions): protein: recombinant; tags: N-terminal GST; dsDNA, one strand shown

One test addresses T1, FLI1 (Homo sapiens, UniProt Q01543 1-452).
T1 sequence: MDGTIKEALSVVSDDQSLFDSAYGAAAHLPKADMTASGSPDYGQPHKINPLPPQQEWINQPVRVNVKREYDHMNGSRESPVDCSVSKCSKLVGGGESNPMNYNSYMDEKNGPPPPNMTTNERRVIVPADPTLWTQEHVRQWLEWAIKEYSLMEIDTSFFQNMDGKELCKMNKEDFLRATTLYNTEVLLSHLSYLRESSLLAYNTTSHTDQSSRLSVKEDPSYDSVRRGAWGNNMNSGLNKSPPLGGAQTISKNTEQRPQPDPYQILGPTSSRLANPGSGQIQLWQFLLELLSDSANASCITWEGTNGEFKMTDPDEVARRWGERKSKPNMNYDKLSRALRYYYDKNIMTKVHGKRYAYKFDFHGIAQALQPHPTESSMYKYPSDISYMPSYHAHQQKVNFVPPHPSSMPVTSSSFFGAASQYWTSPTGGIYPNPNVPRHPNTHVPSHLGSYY
The essentials: (§1)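 Binding signal is defined as a hexamer's read frequency for one factor over its frequency for the tag-only sample. To obtain reads, GST-fused human transcription factors were expressed in yeast, captured on glutathione beads, barcoded with DNA and pooled with that sample. Pools met 200 nmole of a 16-mer random double-stranded DNA library in Tris/NaCl/DTT/glycerol buffer for 30 min at room temperature before washing, 0.1% formaldehyde crosslinking, proximity ligation (BsaI/T4 ligase, 1 h, 37 °C), PCR and Illumina NextSeq500 sequencing.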

A further test has as its target T2, ELK1 (Homo sapiens, UniProt P19419 1-428).
T2 sequence: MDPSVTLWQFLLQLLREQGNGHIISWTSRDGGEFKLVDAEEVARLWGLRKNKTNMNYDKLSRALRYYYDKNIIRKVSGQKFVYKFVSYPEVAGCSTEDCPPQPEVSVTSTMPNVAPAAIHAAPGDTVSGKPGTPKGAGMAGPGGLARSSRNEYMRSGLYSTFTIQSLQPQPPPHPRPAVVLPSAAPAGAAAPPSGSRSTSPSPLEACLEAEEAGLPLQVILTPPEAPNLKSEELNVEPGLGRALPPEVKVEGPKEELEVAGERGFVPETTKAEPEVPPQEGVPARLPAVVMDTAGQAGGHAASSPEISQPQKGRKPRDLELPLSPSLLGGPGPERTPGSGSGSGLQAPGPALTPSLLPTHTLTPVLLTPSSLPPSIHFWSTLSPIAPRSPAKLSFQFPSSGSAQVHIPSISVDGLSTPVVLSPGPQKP
The essentials: as §1

For another test, the target named is T3, GABPA (Homo sapiens, UniProt Q06546 1-454).
T3 sequence: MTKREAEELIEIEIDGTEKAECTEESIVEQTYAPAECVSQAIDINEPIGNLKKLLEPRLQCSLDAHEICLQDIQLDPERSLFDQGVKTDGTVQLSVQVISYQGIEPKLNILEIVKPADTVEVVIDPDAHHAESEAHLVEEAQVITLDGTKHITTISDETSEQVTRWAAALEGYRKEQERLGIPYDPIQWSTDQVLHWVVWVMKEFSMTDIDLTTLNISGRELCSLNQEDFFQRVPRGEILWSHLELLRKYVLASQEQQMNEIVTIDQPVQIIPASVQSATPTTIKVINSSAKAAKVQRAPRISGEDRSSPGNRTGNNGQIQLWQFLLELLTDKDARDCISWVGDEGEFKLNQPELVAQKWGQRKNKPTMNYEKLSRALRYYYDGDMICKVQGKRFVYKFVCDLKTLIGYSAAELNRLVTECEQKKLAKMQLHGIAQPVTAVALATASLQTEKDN
The method, boiled down:
as §1

In a further test the target is T4, ERG (Homo sapiens, UniProt P11308 1-479).
T4 sequence: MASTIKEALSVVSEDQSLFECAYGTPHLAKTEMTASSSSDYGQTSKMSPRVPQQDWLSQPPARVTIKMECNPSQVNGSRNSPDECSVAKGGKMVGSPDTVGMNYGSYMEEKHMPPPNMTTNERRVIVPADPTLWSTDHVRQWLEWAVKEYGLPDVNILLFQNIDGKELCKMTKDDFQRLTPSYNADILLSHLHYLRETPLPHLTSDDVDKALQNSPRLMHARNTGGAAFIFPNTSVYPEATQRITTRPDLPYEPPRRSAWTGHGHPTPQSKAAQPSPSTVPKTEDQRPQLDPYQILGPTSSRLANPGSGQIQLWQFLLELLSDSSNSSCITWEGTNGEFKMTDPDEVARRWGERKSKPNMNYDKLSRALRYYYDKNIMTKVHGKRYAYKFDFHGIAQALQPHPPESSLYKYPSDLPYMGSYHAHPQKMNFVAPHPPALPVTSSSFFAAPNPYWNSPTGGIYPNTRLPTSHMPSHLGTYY
The method, boiled down:
as §1

The next test addresses ELF1 (Homo sapiens, UniProt P32519 1-619). The essentials:
as §1

The target in another test is T5, EHF (Homo sapiens, UniProt Q9NZC4 1-300).
T5 sequence: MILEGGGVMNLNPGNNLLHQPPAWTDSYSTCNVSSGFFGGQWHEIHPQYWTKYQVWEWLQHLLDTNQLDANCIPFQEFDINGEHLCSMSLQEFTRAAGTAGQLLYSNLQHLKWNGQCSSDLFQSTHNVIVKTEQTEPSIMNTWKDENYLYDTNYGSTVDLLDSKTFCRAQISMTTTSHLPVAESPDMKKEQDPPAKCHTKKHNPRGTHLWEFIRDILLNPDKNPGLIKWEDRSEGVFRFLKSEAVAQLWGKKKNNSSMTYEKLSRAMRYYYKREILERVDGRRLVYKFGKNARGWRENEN
The essentials:
as §1

A further test deals with SPI1 (Homo sapiens, UniProt P17947 1-270). The essentials: as §1
Another test has as its target SPIB (Homo sapiens, UniProt Q01892 1-262). The method, boiled down:
as §1

In another test the target is T6, ELK3 (Homo sapiens, UniProt P41970 1-407).
T6 sequence: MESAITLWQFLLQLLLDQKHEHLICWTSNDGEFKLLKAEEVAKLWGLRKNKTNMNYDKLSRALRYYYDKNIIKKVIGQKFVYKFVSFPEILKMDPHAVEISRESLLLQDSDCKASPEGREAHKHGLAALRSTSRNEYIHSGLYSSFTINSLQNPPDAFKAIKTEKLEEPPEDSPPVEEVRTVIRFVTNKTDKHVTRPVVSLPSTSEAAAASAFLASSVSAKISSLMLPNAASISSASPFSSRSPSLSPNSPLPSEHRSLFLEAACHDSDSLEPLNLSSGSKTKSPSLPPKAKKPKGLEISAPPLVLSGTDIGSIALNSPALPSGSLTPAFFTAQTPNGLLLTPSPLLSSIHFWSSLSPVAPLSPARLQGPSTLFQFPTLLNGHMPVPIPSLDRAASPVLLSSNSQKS
The method, boiled down: as §1

The next test deals with T7, FEV (Homo sapiens, UniProt Q99581 1-238).
T7 sequence: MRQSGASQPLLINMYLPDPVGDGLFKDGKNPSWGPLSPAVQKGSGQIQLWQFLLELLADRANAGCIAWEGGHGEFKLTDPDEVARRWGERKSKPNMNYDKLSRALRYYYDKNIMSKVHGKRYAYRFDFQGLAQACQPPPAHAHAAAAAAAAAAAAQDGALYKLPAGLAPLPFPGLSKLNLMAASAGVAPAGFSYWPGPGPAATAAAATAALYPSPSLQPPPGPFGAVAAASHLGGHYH
The essentials: as §1

A further test concerns the target ETV5 (Homo sapiens, UniProt P41161 1-510). The essentials:
as §1

The target of a further test is T8, SPIC (Homo sapiens, UniProt Q8N5J4 1-248).
T8 sequence: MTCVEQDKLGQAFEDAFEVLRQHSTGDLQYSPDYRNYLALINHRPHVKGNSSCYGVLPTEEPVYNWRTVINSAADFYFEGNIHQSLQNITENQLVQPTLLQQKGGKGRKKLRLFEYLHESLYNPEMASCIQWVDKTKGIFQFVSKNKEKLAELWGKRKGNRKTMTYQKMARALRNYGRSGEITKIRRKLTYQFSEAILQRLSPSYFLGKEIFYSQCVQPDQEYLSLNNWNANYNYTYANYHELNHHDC
The method, boiled down: as §1

In another test the target is ELF4 (Homo sapiens, UniProt Q99607 1-663). The essentials: as §1
For another test, the target named is T9, ELK4 (Homo sapiens, UniProt P28324-2 1-405).
T9 sequence: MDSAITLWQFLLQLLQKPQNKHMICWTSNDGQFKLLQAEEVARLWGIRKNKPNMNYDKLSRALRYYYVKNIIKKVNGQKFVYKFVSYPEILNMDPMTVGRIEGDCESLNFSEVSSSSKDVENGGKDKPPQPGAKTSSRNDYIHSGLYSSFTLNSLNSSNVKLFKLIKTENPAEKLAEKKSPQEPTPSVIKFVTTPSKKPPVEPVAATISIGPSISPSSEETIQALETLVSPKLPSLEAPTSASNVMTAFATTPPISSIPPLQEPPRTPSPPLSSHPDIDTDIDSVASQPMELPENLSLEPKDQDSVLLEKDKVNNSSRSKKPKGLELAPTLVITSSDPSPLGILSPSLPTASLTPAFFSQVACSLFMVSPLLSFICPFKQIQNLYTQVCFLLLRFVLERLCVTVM
The essentials: as §1

The target of the next test is T10, ETV2 (Homo sapiens, UniProt O00321 1-342).
T10 sequence: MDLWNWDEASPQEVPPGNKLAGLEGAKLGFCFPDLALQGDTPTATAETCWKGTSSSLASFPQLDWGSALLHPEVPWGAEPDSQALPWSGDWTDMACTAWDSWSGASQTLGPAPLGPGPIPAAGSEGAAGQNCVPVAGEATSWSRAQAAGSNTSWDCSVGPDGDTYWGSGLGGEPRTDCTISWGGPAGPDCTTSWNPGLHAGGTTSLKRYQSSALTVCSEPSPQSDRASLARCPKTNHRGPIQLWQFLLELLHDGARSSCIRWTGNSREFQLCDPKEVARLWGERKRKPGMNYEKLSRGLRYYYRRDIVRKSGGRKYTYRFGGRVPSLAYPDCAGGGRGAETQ
The method, boiled down: as §1

Another test deals with T11, ELF3 (Homo sapiens, UniProt P78545 1-371).
T11 sequence: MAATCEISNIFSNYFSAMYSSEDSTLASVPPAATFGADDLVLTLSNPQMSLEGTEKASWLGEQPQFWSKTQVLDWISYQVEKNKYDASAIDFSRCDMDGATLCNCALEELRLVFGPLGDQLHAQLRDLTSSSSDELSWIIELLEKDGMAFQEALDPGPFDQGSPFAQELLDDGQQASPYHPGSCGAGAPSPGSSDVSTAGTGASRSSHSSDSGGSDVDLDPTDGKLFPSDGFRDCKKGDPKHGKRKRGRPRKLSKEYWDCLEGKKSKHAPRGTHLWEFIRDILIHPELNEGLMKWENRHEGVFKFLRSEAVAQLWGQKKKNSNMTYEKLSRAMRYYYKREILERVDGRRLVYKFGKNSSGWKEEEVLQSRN
The essentials: as §1

In a further test the target is ETV1 (Homo sapiens, UniProt P50549 1-477). The essentials: as §1
Chain of ETV1 (P50549 whole entry): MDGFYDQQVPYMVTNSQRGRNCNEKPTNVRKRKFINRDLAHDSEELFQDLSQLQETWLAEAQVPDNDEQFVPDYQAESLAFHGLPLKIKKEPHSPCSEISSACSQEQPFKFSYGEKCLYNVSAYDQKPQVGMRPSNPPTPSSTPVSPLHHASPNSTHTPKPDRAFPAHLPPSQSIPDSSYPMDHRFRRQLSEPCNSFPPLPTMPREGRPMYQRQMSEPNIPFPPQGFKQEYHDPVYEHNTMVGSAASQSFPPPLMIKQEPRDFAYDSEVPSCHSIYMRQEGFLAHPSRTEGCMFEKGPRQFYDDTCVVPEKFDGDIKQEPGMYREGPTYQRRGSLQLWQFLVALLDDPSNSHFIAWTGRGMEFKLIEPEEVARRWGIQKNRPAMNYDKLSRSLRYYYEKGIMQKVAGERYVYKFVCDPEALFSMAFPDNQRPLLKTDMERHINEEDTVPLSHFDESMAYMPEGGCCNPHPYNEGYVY

Chain of ELF1 (P32519 whole entry): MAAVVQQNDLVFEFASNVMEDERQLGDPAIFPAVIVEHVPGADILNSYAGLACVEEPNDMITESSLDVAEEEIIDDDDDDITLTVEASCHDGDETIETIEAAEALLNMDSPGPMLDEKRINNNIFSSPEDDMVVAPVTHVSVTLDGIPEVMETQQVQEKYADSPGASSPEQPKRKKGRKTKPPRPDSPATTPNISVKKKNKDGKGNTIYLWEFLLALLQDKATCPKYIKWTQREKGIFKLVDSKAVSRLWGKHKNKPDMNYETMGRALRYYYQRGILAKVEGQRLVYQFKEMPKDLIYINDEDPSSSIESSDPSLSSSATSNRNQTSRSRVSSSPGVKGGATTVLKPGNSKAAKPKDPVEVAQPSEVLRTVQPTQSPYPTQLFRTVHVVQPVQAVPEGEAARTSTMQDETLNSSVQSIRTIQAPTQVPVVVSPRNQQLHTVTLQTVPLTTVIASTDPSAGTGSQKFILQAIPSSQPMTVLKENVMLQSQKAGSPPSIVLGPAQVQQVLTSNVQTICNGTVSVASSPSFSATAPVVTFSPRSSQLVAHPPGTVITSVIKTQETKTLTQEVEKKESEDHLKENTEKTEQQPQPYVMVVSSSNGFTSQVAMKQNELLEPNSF
Chain of ELF4 (Q99607 whole entry): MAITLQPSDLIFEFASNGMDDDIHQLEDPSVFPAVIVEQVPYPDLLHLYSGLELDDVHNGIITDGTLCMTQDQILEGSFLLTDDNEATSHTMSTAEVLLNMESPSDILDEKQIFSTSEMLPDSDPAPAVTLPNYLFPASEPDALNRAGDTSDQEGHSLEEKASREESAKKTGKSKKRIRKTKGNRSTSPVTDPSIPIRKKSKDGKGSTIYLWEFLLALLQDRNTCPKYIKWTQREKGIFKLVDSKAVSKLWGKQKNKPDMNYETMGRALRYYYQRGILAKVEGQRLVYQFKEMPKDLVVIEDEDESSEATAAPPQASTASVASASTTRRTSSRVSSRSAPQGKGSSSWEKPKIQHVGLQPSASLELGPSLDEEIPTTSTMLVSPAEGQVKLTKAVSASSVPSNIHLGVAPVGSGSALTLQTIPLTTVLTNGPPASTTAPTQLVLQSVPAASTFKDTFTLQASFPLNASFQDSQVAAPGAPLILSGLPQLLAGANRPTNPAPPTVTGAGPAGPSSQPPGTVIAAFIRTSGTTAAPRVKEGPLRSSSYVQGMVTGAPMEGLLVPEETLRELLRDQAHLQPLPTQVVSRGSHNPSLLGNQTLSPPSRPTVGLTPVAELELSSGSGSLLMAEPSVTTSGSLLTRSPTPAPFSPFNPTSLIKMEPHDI
Chain of SPIB (Q01892 whole entry): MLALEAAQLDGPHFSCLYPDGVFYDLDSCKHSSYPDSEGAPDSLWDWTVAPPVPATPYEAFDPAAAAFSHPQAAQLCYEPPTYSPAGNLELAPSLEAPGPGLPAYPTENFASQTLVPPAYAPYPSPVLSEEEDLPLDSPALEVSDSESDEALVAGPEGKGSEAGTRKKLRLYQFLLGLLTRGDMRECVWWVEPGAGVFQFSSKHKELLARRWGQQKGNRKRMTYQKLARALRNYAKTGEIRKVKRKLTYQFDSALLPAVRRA
Chain of ETV5 (P41161 whole entry): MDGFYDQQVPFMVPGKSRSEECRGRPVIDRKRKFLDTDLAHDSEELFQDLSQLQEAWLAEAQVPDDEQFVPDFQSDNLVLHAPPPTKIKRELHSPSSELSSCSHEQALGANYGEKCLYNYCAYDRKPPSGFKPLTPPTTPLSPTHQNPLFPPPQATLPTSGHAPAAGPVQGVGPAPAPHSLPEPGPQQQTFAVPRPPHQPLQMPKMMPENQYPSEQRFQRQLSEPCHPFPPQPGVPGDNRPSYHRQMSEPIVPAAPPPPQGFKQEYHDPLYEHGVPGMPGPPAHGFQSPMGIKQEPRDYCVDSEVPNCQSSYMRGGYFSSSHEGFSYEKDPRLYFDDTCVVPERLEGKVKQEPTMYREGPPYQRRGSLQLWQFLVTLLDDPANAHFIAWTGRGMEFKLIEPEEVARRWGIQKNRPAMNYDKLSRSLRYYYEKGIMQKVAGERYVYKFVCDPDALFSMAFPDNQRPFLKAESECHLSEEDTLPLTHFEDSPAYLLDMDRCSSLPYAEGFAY

As to ACACAT, the binding signal with FLI1 was 1.34 fold enrichment (6-mer frequency, TF over GST control); with ELK1, 1.25 fold enrichment (6-mer frequency, TF over GST control); in the test with GABPA, 1.17 fold enrichment (6-mer frequency, TF over GST control); with ERG, 1.31 fold enrichment (6-mer frequency, TF over GST control); in the test with ELF1 it was 1.25 fold enrichment (6-mer frequency, TF over GST control); with EHF, 1.35 fold enrichment (6-mer frequency, TF over GST control). For the same sequence, the binding signal with SPI1 was 1.21 fold enrichment (6-mer frequency, TF over GST control); with SPIB, 1.21 fold enrichment (6-mer frequency, TF over GST control); in the test with ELK3, 1.32 fold enrichment (6-mer frequency, TF over GST control); with FEV, 1.29 fold enrichment (6-mer frequency, TF over GST control); with ETV5, 1.19 fold enrichment (6-mer frequency, TF over GST control); with SPIC, 1.17 fold enrichment (6-mer frequency, TF over GST control). The binding signal is 1.23 fold enrichment (6-mer frequency, TF over GST control) with ELF4; 1.33 fold enrichment (6-mer frequency, TF over GST control) with ELK4; 1.35 fold enrichment (6-mer frequency, TF over GST control) with ETV2; 1.28 fold enrichment (6-mer frequency, TF over GST control) with ELF3; 1.23 fold enrichment (6-mer frequency, TF over GST control) in the test with ETV1.
As to CCATAC, the binding signal with FLI1 is 1.23 fold enrichment (6-mer frequency, TF over GST control); with ELK1, 1.07 fold enrichment (6-mer frequency, TF over GST control); with GABPA, 1.16 fold enrichment (6-mer frequency, TF over GST control); in the test with ERG, 1.08 fold enrichment (6-mer frequency, TF over GST control); with ELF1 it was 1.18 fold enrichment (6-mer frequency, TF over GST control); with EHF, 1.19 fold enrichment (6-mer frequency, TF over GST control). The binding signal with SPI1 was 1.18 fold enrichment (6-mer frequency, TF over GST control); with SPIB it was 1.15 fold enrichment (6-mer frequency, TF over GST control); with ELK3 it was 1.2 fold enrichment (6-mer frequency, TF over GST control); with FEV, 1.16 fold enrichment (6-mer frequency, TF over GST control); with ETV5, 1.16 fold enrichment (6-mer frequency, TF over GST control); in the test with SPIC, 1.13 fold enrichment (6-mer frequency, TF over GST control). For the same sequence, the binding signal with ELF4 is 1.27 fold enrichment (6-mer frequency, TF over GST control); in the test with ELK4 it was 1.14 fold enrichment (6-mer frequency, TF over GST control); with ETV2, 1.06 fold enrichment (6-mer frequency, TF over GST control); in the test with ELF3 it was 1.06 fold enrichment (6-mer frequency, TF over GST control); with ETV1 it was 1.15 fold enrichment (6-mer frequency, TF over GST control).
